The sample as a whole holds a higher share of hits than the screen did.
ST2 IL33 inh – IL1RL1 inhibition; Q01638; AlphaLISA ST2-Fc/biotin-IL-33 interaction, 1 h; inhibition, % for hits at 17 µM; actives 2.3% (n = 78,000); in the data active means inhibition above about 30%
Target sequence (Q01638 whole entry, looked up): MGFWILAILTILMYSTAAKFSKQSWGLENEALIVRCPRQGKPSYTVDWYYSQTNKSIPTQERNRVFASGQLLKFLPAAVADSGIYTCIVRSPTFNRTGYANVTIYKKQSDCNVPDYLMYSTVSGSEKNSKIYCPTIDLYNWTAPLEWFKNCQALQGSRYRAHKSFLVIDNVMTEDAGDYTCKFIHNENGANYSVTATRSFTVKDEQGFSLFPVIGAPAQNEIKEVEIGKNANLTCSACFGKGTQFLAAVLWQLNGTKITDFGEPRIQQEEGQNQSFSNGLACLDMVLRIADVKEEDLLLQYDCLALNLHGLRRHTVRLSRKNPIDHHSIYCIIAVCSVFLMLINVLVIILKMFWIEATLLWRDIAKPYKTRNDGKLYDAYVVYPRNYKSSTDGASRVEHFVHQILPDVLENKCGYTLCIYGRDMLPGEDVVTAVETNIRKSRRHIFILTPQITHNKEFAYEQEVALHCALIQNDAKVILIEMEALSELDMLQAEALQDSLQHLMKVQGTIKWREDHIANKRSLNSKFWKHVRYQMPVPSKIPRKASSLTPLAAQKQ
Starred values were filed as active, the others as inactive; i = inactive.

SMILES	ST2 IL33 inh
Cc1sc2c(c1C)C(=O)NC(c1ccc(N(C)C)cc1)N2 (stereo not drawn)	i
Cc1ccc(-n2c(=O)[nH]c3sc(C)c(C)c3c2=O)cc1C	i
CCOc1ccccc1N1CCN(Cc2ccc(OC)cc2OC)CC1	i
Cc1ccnc(Nc2nc(-c3ccccc3)cs2)c1	i
COc1cc(OC)cc(C(=O)OCc2nc3ccccc3s2)c1	i
CCOC(=O)C1=C(C)N=C2SCCC(=O)N2C1c1ccc(OCC)c(OC)c1 (stereo not drawn)	i
CCNc1ccnc(N2Cc3cnc(-c4ccccc4)nc3C2)n1	i
CCCCn1ncc(C)c1NC(=O)c1ccsc1	31.0%*
CCc1ccc(N2CC(O)Cn3c2nc2c3c(=O)n(C)c(=O)n2C)cc1 (stereo not drawn)	i
CC(=O)c1cccc(NC(=O)O[C@@H]2CO[C@H]3[C@@H]2OC[C@@H]3NC(=S)Nc2ccccc2)c1	i
Cc1ccc(-n2nc3ccc(NC(=O)c4ccc5c(c4)OCCO5)cc3n2)cc1Cl	34.0%*
Cc1ccc(CNC(=O)C(C)Oc2ccccc2)cc1 (stereo not drawn)	i
CCOC(=O)c1c(NC(=O)COc2ccccc2Br)sc2c1CCCC2	i
COc1ccc(OCC(O)CN2CCN(c3ccccc3F)CC2)c(C(C)(C)C)c1 (stereo not drawn)	i
COc1ccc(-c2ccc(C(C)=O)cc2)cc1	i
O=C(CCC1CCCN(Cc2ccc3c(c2)OCCO3)C1)NCc1ccccc1Cl (stereo not drawn)	i
c1cc2c(-c3ccc(NC4CCCC4)nn3)cc(NC3CCNCC3)nc2[nH]1	40.0%*
Oc1oc(-c2ccc(Br)cc2)nc1C=Nc1cc(Cl)ccc1Cl	i
CCOc1ccc(/C=C2\N=C(c3cccc(F)c3)OC2=O)cc1OC	i
Cc1ccc(-n2c(SCC(=O)N3CCCC3)nc3c(c2=O)SCC3)cc1	i
Cc1ccc(C(=O)Nc2cccc(OCc3cc(=O)n4cc(Cl)ccc4n3)c2)cc1	i
Cc1ccccc1NC(=O)C(NS(=O)(=O)c1cccs1)C(C)C (stereo not drawn)	i
CCn1cnc2cc(NCc3ccc(C)cc3)ccc21	i
CS(=O)(=O)N1CCOC(CNc2nccc(CCC(F)(F)F)n2)C1 (stereo not drawn)	i
CCOc1ccc(-n2c(SC(CC)C(=O)OC)nc3c(c2=O)SCC3)cc1 (stereo not drawn)	i
SMILES	ST2 IL33 inh
CN(CCCc1cnn(C)c1)c1nc(-c2cccnc2)nc2c1cnn2C	30.0%*
c1cnc(-c2cc(NC3CCNCC3)nc3[nH]ccc23)cn1	33.0%*
COc1ccc(CN2CC(OCc3cccnc3)CN(C(=O)c3snnc3C)CC2=O)cc1 (stereo not drawn)	i
Cc1ccc(-c2noc(CCC(=O)Nc3ccc4c(c3)OCO4)n2)cc1	i
CC(N)=NS(=O)(=O)c1ccc(Cl)cc1	i
O=[N+]([O-])c1cccc(C=Nc2ccc(S(=O)(=O)Nc3ccccn3)cc2)c1	i
CCc1cccc(C)c1NC(=O)CCN1C(=O)c2cccc([N+](=O)[O-])c2C1=O	i
c1nc(-c2cc(NC3CCCC3)nc3[nH]ccc23)cc(N2CCOCC2)n1	30.0%*
N#Cc1nc(COc2ccccc2Cl)oc1N1CCCCC1	65.0%*
Cn1c(=O)c2[nH]c(SCC(=O)c3ccc4c(c3)OCCO4)nc2n(C)c1=O	i
O=C(Nn1cnnc1)c1ccc(C(=O)Nn2cnnc2)cc1	i
COC(=O)[C@@H]1C[C@@H](NC(=O)CN2C(=O)N(C)Cc3ccccc32)CN1C	i
Brc1ccc(C2CC(c3ccco3)n3ncnc3N2)cc1 (stereo not drawn)	i
O=[N+]([O-])c1ccc(-c2cnc(-c3ccccc3)nc2)cc1	i
COc1ccccc1-c1cc(Cn2cc(-c3ccc(C)o3)nn2)on1	i
COc1ccc(NC2=CC(=NS(=O)(=O)c3ccc(Cl)cc3)c3ccccc3C2=O)cc1	93.0%*
CCOc1ccccc1N1CCN(Cc2cc3c(cc2[N+](=O)[O-])OCO3)CC1	30.0%*
CC(C)(C)c1ccccc1OCC(O)CN1CCN(Cc2ccc3c(c2)OCO3)CC1 (stereo not drawn)	97.0%*
COc1ccc(/C=C(/NC(=O)c2cccs2)C(=O)NC(C)(C)C)cc1OC	i
CCOc1ccc(NC(=O)CSc2nnc(Cc3cc(=O)[nH]c(=O)[nH]3)n2-c2ccccc2)cc1	i
N#Cc1cc(C#N)c(SCc2ccc([N+](=O)[O-])cc2)nc1N	i
COc1ccccc1NC1=CC(=NS(=O)(=O)c2ccc(Cl)cc2)c2ccccc2C1=O	95.0%*
CCc1ccccc1-c1nc(OC)nc(OC)n1	i
CC(=O)Nc1nc(SCc2ccccc2Cl)n[nH]1	i
CCCc1[nH]nc2c1C(c1ccc(OC)c(OC)c1)C(C#N)=C(N)O2 (stereo not drawn)	i
COc1ccc(N2C(=O)CC(Sc3ccccc3C(=O)O)C2=O)cc1 (stereo not drawn)	i
